Assay [1] concerns the target Estrogen receptor (Homo sapiens) (UniProt P03372). Kind of assay: qHTS assay for small molecule agonists of estrogen receptor alpha signaling (AID 588514).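 For activation: 0% = vehicle only and 100% = reference agonist.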 Note: nearly all actives have a fitted effect of over 70% in size. Note: potency is the fitted concentration of half-maximal effect. The essentials:
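ER-alpha-UAS-bla GripTite HEK293 cells, 5000/well in 2% charcoal/dextran-stripped FBS medium, treated with compound titrations 18 h at 37 C. CCF4 beta-lactamase read by fluorescence after 2 h RT; normalised to 20 nM 17-beta-estradiol (100%) and DMSO (0%), Hill fit for EC50 and efficacy.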

For assay [2], the target named is Bile acid receptor (Homo sapiens) (UniProt Q96RI1). As to the kind of experiment: qHTS assay for small molecule antagonists of farnesoid X receptor signaling (AID 588526). Note: potency is the fitted concentration of half-maximal effect. In short, it runs like this:
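Antagonist mode: titrated compounds tested against chenodeoxycholic acid stimulation (normalized to 50 uM CDCA and DMSO) in GeneBLAzer HEK293T cells for 16 h. Beta-lactamase read by CCF4 fluorescence; IC50 from Hill fits.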
(In general: Quantitative high-throughput screening tests each substance at several concentrations.)

Assay [3] addresses Glucocorticoid receptor (Homo sapiens) (UniProt P04150). As to the kind of experiment: qHTS assay for small molecule agonists of glucocorticoid receptor signaling (AID 588532; active = well fitted curve in the direction sought with a large enough effect in the signal ratio, with a control signal flat; the % refers to the signal ratio;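 note: 100% = dexamethasone at 0.1 µM and 0% = DMSO only wells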). To be noted: HeLa MMTV-bla, beta-lactamase ratio, agonist, 18 h; stronger effect = higher value; percent of dexamethasone control, DMSO zero. In short, it runs like this: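 MMTV-bla HeLa beta-lactamase reporter cells in 1% charcoal/dextran FBS medium, compounds up to 92 uM for 18 h at 37 C, CCF4 readout; normalized to 0.1 uM dexamethasone (100%), EC50 and efficacy from Hill fits.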

A short description of assay [4]: qHTS assay for small molecule antagonists of peroxisome proliferator-activated receptor delta signaling (AID 588535; active = well fitted inhibition curve with a large enough effect in the signal ratio, with a control signal flat, not every such curve was filed as active; the % refers to the signal ratio;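 for max response: cells co-treated with a PPAR-delta agonist as stimulator during compound exposure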). The following applies: HEK293T PPARd-UAS-bla, beta-lactamase FRET ratio, 18 h; 460 nm channel. In short, it runs like this: (§1)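 Antagonist-mode beta-lactamase reporter (GeneBLAzer PPAR-delta-UAS-bla) in HEK293T cells, 2% charcoal/dextran FBS, 4000 cells/well. Compound titrations, 18 h at 37 C; CCF4 ratio read, IC50 and efficacy from Hill fits.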

The target in assay [5] is Peroxisome proliferator-activated receptor delta (Homo sapiens) (UniProt Q03181). The assay is described as above. The essentials: as §1
Chain of Peroxisome proliferator-activated receptor delta (Homo sapiens) (Q03181 whole entry, looked up): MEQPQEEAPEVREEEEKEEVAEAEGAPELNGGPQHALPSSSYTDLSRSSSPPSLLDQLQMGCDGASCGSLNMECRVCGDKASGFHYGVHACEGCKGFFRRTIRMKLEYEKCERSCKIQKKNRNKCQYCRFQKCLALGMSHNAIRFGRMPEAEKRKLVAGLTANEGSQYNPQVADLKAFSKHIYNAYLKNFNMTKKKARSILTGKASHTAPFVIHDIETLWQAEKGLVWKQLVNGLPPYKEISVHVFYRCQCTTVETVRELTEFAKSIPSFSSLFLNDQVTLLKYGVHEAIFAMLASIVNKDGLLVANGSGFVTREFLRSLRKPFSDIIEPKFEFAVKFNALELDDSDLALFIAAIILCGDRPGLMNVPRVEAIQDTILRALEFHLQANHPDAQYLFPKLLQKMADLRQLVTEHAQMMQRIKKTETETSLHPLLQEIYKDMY
The target of assay [6] is Glucocorticoid receptor (Homo sapiens) (UniProt P04150). Kind of assay: qHTS assay for small molecule antagonists of glucocorticoid receptor signaling (AID 588533; active = well fitted inhibition curve with a large enough effect in the signal ratio, with a control signal flat, not every such curve was filed as active; the % refers to the signal ratio;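 note: cells stimulated with 2 nM dexamethasone as agonist; % is set by controls: 0 for no effect and ±100 for the full control effect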). In short, it runs like this: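 Antagonist-mode qHTS: compound titrations added to GRE-bla HeLa cells, then dexamethasone 2 nM final; 18 h, 37 C. CCF4 FRET fluorescence normalized to dexamethasone and DMSO; IC50 from Hill fit.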
Chain of Glucocorticoid receptor (Homo sapiens) (P04150 whole entry, looked up): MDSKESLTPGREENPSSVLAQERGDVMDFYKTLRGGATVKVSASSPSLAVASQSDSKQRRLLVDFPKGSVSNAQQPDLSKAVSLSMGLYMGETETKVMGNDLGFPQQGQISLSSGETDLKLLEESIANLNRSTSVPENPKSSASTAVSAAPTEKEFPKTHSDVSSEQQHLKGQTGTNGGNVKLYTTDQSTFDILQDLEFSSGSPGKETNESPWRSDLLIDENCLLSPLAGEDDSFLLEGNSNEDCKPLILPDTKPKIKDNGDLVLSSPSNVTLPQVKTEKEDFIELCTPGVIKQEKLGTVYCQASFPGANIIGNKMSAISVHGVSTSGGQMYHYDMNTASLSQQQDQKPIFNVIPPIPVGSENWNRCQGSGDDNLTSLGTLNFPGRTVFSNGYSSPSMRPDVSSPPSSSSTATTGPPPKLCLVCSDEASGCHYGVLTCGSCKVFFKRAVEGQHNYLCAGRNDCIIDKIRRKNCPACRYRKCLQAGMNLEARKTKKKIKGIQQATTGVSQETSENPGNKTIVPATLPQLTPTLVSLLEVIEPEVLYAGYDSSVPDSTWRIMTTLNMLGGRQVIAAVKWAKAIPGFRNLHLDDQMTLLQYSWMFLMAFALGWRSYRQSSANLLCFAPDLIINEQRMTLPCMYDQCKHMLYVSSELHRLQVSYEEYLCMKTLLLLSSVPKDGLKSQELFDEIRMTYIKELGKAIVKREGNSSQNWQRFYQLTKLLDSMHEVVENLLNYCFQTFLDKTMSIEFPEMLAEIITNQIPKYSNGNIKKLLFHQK

The target of assay [7] is Peroxisome proliferator-activated receptor gamma (Homo sapiens) (UniProt P37231). Kind of assay: qHTS assay for small molecule agonists of peroxisome proliferator-activated receptor gamma signaling (AID 588536; active = well fitted curve in the direction sought with a large enough effect in the signal ratio, with a control signal flat, not every such curve was filed as active; the % refers to the signal ratio;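 note: 0% = DMSO basal wells and 100% = rosiglitazone at 2 µM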). In short, it runs like this: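 GeneBLAzer PPAR-gamma-UAS-bla HEK293 cells in 1% charcoal/dextran-treated FBS medium were treated 16 h at 37 C with compounds. Beta-lactamase activity was read by CCF4 ratio (460/530 nm). Response was normalized to 2 uM rosiglitazone (100%) and DMSO, then Hill-fitted for EC50 and efficacy.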
Chain of Peroxisome proliferator-activated receptor gamma (Homo sapiens) (P37231 whole entry, looked up): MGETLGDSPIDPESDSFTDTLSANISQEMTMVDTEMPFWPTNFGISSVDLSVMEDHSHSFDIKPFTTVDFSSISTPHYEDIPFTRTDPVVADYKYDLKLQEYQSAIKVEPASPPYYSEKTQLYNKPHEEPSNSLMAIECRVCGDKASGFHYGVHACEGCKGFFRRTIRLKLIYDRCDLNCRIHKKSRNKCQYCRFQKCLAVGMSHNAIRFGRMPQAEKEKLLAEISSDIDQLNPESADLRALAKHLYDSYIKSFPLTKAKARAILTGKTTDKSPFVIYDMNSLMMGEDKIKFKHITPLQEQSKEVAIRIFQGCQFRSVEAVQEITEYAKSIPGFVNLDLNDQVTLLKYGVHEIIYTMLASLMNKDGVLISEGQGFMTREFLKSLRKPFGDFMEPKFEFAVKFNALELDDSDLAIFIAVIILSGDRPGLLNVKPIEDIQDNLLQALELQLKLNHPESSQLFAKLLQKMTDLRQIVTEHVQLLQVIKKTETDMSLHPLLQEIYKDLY

For assay [8] the target is unchanged. As to the kind of experiment: qHTS assay for small molecule antagonists of peroxisome proliferator-activated receptor gamma signaling (AID 588537; active = well fitted inhibition curve with a large enough effect in the signal ratio, with a control signal flat, not every such curve was filed as active; the % refers to the signal ratio;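 note: reporter cells co-stimulated with 50 nM rosiglitazone agonist during compound treatment; % of control where 0% means no effect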). In short, it runs like this: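 PPARγ-UAS-bla HEK293 cells (3000/well) in 1% charcoal/dextran-stripped FBS are treated with compound, then stimulated with 50 nM rosiglitazone for 16 h at 37 °C. Read-out is CCF4 β-lactamase fluorescence after 2 h at RT. IC50 comes from Hill fits normalised to rosiglitazone and DMSO.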

In assay [9] the target is Androgen receptor (Homo sapiens) (UniProt P10275). Kind of assay: qHTS assay for small molecule agonists of androgen receptor signaling (AID 588515; active = well fitted curve in the direction sought with a large enough effect in the signal ratio, with a control signal flat; the % refers to the signal ratio; note: % is set by controls: 0 for no effect and ±100 for the full control effect). The following applies: AR-UAS-bla HEK293, beta-lactamase ratio, agonist 16 h; stronger effect = higher value. The essentials:
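EC50 and efficacy came from Hill fits of titrations (up to 92 uM) normalized to 30 nM R1881 as 100% and DMSO as 0%. Compound exposure was 16 h at 37 C on AR-UAS-bla HEK293 cells, with a 405/460/530 nm CCF4 fluorescence read.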

Assay [10] has the same target. Kind of assay: qHTS assay for small molecule antagonists of androgen receptor signaling (AID 588516; active = well fitted curve in the direction sought with a large enough effect in the signal ratio, with a control signal flat, not every such curve was filed as active; the % refers to the signal ratio; note: % is set by controls: 0 for no effect and ±100 for the full control effect). The essentials: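 Antagonist mode: inhibition of R1881-stimulated (10 nM final) bla reporter in GeneBLAzer AR HEK 293 cells, 16 h at 37C, compounds titrated. IC50 and efficacy from Hill-equation fits of 405/460–530 nm FRET ratios.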

The record followed here is PubChem BioAssay (NCATS).

Structures are written as SMILES. Where “and” joins values, the source holds several entries; their conditions need not be identical. Equal entries are not always repeated. Inconclusive results are not listed. Calls of active or inactive are those of the source. Unless noted, calls come from the whole dose curve.

Chain of Bile acid receptor (Homo sapiens) (Q96RI1 whole entry, looked up): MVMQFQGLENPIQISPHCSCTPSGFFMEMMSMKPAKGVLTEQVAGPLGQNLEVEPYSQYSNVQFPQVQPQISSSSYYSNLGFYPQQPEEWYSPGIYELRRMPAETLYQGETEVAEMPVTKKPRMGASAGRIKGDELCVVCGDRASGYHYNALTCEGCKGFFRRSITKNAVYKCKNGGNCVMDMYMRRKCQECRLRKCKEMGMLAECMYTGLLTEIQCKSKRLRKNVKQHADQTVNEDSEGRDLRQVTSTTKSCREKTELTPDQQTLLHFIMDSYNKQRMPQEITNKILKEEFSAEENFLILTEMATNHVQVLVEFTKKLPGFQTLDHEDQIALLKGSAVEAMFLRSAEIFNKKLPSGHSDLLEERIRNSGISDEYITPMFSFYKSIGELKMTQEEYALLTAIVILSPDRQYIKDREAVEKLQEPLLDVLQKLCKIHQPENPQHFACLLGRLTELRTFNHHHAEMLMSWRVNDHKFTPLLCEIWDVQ
Chain of Androgen receptor (Homo sapiens) (P10275 whole entry, looked up): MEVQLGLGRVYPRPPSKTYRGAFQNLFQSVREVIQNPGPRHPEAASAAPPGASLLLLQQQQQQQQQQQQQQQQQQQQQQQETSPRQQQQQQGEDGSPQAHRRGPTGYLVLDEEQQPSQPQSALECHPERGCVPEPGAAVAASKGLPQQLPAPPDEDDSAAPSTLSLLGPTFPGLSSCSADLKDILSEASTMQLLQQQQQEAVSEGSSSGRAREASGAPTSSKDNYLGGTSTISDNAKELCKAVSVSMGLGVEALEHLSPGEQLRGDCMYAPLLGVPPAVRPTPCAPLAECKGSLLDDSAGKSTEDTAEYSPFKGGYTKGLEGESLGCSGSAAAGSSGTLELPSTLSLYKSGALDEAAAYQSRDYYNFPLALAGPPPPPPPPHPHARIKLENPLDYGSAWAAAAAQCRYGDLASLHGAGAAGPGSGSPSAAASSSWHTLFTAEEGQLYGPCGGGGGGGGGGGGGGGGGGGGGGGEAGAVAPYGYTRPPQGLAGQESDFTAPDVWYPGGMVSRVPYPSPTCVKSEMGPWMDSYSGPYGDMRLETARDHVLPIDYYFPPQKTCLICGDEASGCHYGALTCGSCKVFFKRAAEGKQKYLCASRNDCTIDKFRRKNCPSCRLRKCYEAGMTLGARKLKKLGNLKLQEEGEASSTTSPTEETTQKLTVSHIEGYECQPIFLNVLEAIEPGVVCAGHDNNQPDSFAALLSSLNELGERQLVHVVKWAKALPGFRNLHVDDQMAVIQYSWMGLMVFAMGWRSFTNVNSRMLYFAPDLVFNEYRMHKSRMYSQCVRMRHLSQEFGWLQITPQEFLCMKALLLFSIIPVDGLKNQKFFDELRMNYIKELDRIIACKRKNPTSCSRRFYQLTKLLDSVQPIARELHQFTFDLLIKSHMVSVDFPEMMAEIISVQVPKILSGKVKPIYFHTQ
Chain of Estrogen receptor (Homo sapiens) (P03372 whole entry, looked up): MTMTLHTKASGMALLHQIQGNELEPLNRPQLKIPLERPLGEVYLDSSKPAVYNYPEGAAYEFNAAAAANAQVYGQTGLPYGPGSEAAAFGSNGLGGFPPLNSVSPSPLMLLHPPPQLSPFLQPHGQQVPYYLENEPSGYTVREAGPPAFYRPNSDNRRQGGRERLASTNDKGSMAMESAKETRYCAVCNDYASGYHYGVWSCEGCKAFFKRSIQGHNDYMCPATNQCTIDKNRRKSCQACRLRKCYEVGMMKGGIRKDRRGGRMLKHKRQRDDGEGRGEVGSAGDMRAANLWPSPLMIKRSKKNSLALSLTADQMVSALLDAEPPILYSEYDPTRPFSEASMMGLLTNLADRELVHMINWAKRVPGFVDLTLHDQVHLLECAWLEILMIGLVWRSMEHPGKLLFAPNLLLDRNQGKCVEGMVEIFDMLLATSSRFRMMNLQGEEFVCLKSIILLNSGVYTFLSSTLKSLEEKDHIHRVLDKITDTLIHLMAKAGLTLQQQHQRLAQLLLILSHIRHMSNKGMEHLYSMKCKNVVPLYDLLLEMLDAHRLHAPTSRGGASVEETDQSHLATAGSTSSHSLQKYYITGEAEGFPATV

`O=CCCCC=O`: the Potency entry in [1] and in assay [2] was “inactive” throughout. In addition, the activation in [3] is 5.8% (inactive). In assay [4], the max response is 37.6%. Also, the call in [5] was inactive.
Take `CCCCCCCC/C=C\CCCCCCCC(=O)O`: the Potency entry in assay [1] and in assay [2] was “inactive” in each case. Further, the activation in [3] is -2.91% (inactive) and 1.43% (inactive). Besides, the molecule was called inactive in [6], in [5] and in [7]. For the same molecule, the max response in [4] was 18% and 10.3%.
With `CCCCC/C=C\C/C=C\CCCCCCCC(=O)O`, the Potency entry in [1] and in assay [2] was “inactive” throughout. Further, in assay [4], the max response was 53% and -23.8%. Besides, the outcome in assay [5] and in assay [8] was inactive.
With `CCOC(C)=O`, the Potency result in assay [1] is “inactive”. Moreover, the activation in assay [3] is -2.25% (inactive). In addition, the outcome in assay [6], in assay [5], in assay [7] and in assay [8] was inactive. For the same molecule, the max response in assay [4] is -20.7%.
With `CCCCCCCC(=O)O`, the Potency entry in [1] is “inactive”. For the same molecule, the call in assay [6] and in assay [7] was inactive.
`CC1=C2[C@@H]([C@H](C)CC[C@H]2/C=C(\C)C(=O)O)[C@H](O)C1`: the Potency result in assay [1] and in assay [2] was “inactive” throughout. For the same molecule, the call in assay [7] was inactive.
As to `Nc1ccn([C@H]2CS[C@@H](CO)O2)c(=O)n1`, the activation in assay [3] was -2.07% (inactive). Besides, the outcome in assay [6], in assay [5] and in [7] was inactive. For the same molecule, the max response in assay [4] was -4.56%.
On to `CCOc1ccc2c(c1)C(C)=CC(C)(C)N2`, for which the Potency result in assay [1] was “inactive”. In assay [9], the activation was 15.4% (inactive). Further, the outcome in assay [10] was inactive.
Regarding `CC(C)=O`, the Potency result in assay [1] is “inactive”. The activation in assay [9] is 7.27% (inactive). For the same molecule, the result in [10], in assay [5], in [7] and in assay [8] was inactive. Further, the max response in [4] was -10.3%.
For the molecule `CC1(C)C(C=C(Cl)Cl)C1C(=O)OCc1cccc(Oc2ccccc2)c1` (stereo unspecified), the Potency result in assay [1] is “inactive”. In addition, in [9], the activation was 4.68% (inactive) [middle of 4 runs]. Moreover, the call in [10], in [6] and in assay [5] was inactive.
On to `CC1=CCC(C(C)(C)O)CC1` (stereo unspecified), for which the Potency result in assay [1] and in assay [2] was “inactive” throughout. The activation in assay [9] is 3.37% (inactive). Also, the call in assay [10], in [5], in assay [7] and in assay [8] was inactive. In addition, the max response in assay [4] is -21.9%.
For `CCCCC(CC)COC(=O)CC(C(=O)OCC(CC)CCCC)S(=O)(=O)O` (stereo unspecified), the activation in assay [3] is -0.211% (inactive). Moreover, the result in assay [6] and in [5] was inactive. Moreover, the max response in [4] amounted to 46.2%.
As for `C[C@H]1C[C@H]2[C@@H]3CCC4=CC(=O)C=C[C@]4(C)[C@@]3(F)[C@@H](O)C[C@]2(C)[C@@]1(O)C(=O)CO`, in assay [6], the outcome was inactive.
Consider `IC(I)I`, for which the Potency entry in [2] is “inactive”. The activation in [3] is 16.8% (inactive) and -7.64% (inactive). Also, the molecule was called inactive in [6], in assay [5], in assay [7] and in [8]. Besides, the max response in assay [4] was 3.49% and 21.3%.
For `CC1=C(/C=C/C(C)=C/C=C/C(C)=C/CO)C(C)(C)CCC1`, in assay [1], the Potency was 3.16 µM (active). Moreover, the result in [7] was inactive.
For the molecule `O=C(O)CCC(=O)C(=O)O`, the Potency result in [1] is “inactive”. Also, in assay [3], the activation is -1.14% (inactive). Besides, the molecule was classed as inactive in [6], in assay [7] and in assay [8].
Turning to `CC(O)CO` (stereo unspecified), the Potency entry in assay [1] and in [2] was “inactive” throughout. For the same molecule, the activation in assay [3] was -4.49% (inactive) and -3.73% (inactive). For the same molecule, the molecule was classed as inactive in [6], in [5], in [7] and in assay [8]. Also, in assay [4], the max response is 21.4% and -10.4%.
Consider `CC(C)(C)NC(=O)[C@@H]1C[C@@H]2CCCC[C@@H]2CN1C[C@@H](O)[C@H](Cc1ccccc1)NC(=O)[C@H](CC(N)=O)NC(=O)c1ccc2ccccc2n1`, for which the Potency in assay [2] is 44.7 µM (active).
Turning to `O=C(O)CN(CCN(CC(=O)O)CC(=O)O)CC(=O)O`, the molecule was classed as inactive in [7] and in [8].
Turning to `Cc1ccccc1`, in [3], the activation is -1.45% (inactive) and 2.79% (inactive). Further, the molecule was classed as inactive in assay [6], in assay [5], in [7] and in assay [8]. In assay [4], the max response is 1.03% and 40.9%.
As for `O=S(=O)(O)O`, the call in assay [7] and in assay [8] was inactive.
